Compounds with a hit are over-represented: about 1.6% of the library has one in this group of screens.
Vc quorum ag: quorum light induction in luxS cqsA deficient V. cholerae; activation, % at 18.7 µM; V. cholerae BH1578 lux reporter, luminescence, 6 h; actives 0.16% (n = 350,000); in the data active = activation mostly above about 9.7%, no sharp cut-off; inconclusive = no clear call, values can overlap the other calls; inactive = mostly below about 3.7%
PrPC surface inh: reduces human prion protein on the cell surface; P04156; cell surface PrPC, TR-FRET read-out; inhibition, % at 13.8 µM; actives 0.43% (n = 370,000); AID 720596; in the data active = inhibition above about 24%
PriA SSB inh: inhibitors of Klebsiella pneumoniae PriA binding to SSB C-terminal tail | actives 0.6% (n = 430,000) | inhibition, % at 33 µM | AlphaScreen SSBct-PriA binding, biotinylated peptide; in the data active = inhibition mostly above about 37%, no sharp cut-off; inactive = mostly below about 20%
SARS 3CLpro inh: SARS-CoV 3CLpro protease inhibition; P0C6X7; recombinant SARS-CoV 3CLpro, quenched FRET peptide cleavage; inhibition, % at 6 µM; actives 0.14% (n = 290,000); AID 1706; in the data active = inhibition above about 12%
PrP 5UTR inh: inhibition of PrP 5' UTR reporter expression. cell-based PrP 5' UTR mRNA reporter, plate reader. inhibition, % (no concentration beside the values). actives 0.35% (n = 340,000). AID 488862; in the data active = inhibition above about 52%
PfHsp40 yeast: compounds rescuing yeast from Plasmodium falciparum HSP40 toxicity. S. cerevisiae expressing PfHsp40, growth rescue, ATP luminescence. growth rescue, % at 12.5 µM. actives 0.68% (n = 340,000); in the data active = growth rescue above about 28%, passing the limit was not always enough; inconclusive = no clear call, values can overlap the other calls;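 also: yeast W303a lacking pdr1 and pdr3 grown in galactose medium; growth measured after three days at 30 °C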
Each line names hits and unclear results; the compound was inactive in the other large screens; ! = a repeat was not active.

Nc1n[nH]c(C(=O)N/N=C\c2cccs2)n1	PriA SSB inh 50 (no result: Vc quorum ag, PrPC surface inh, SARS 3CLpro inh, PrP 5UTR inh, PfHsp40 yeast)
C=CCn1nc([N+](=O)[O-])nc1Sc1cccc2cccnc12	PriA SSB inh 102.4 (no result: PrPC surface inh)
O=[N+]([O-])c1ccc(C2CCCCC2=NOCc2ccccc2F)c([N+](=O)[O-])c1 (configuration not stated)	PriA SSB inh 50.3 (no result: Vc quorum ag, PrPC surface inh, SARS 3CLpro inh, PrP 5UTR inh, PfHsp40 yeast)
O=C(O)Cc1ccc2ccccc2c1	none (no result: Vc quorum ag, PrPC surface inh, SARS 3CLpro inh, PrP 5UTR inh, PfHsp40 yeast)
Cc1noc(CN)n1	none (no result: Vc quorum ag, PrPC surface inh, SARS 3CLpro inh, PrP 5UTR inh, PfHsp40 yeast)
O=C(O)c1cc(NCc2c(F)cccc2Cl)ccc1N1CCOCC1	PfHsp40 yeast 104.8
O=C(Nc1ncn[nH]1)c1ncc(-c2ccc(Cl)cc2)o1	PriA SSB inh 69.0 (no result: Vc quorum ag, PrPC surface inh, SARS 3CLpro inh, PrP 5UTR inh, PfHsp40 yeast)
Cc1ccc(S(=O)(=O)CCc2nnc(NC(=O)c3cnccn3)s2)cc1	none
CC1CCCC(C)N1C(=O)c1ccc2c(c1)S(=O)(=O)c1ccccc1C2=O (configuration not stated)	PfHsp40 yeast 70
OCCN(CCO)c1cc2c3ccccc3ccc2c2ccccc12	PfHsp40 yeast 528.5 (no result: SARS 3CLpro inh)
COc1ccc(NC(=S)c2ccncc2)cc1	PriA SSB inh 82.0!
COC(=O)c1sc2ccccc2c1NC(=O)c1cc(C)no1	none (no result: Vc quorum ag, PrPC surface inh, SARS 3CLpro inh, PrP 5UTR inh, PfHsp40 yeast)
CN1CCN(c2ccc([N+](=O)[O-])cc2C(=O)c2ccc(Br)cc2)CC1	none
Cc1nn(CC(O)COc2ccc(C(=O)c3ccc(Cl)cc3)cc2)c(C)c1Br (configuration not stated)	none (no result: Vc quorum ag, PrPC surface inh, SARS 3CLpro inh, PrP 5UTR inh, PfHsp40 yeast)
CCOc1cc(/C=C/C(=O)c2ccc(O)cc2)ccc1OCC(=O)N(C)C	none
CCCN(CCC)c1ccc(C(=S)N2CCNCC2)cc1	PriA SSB inh 36 (no result: Vc quorum ag, PrPC surface inh, SARS 3CLpro inh, PrP 5UTR inh, PfHsp40 yeast)
COc1ccc2[nH]c(=O)c(CN(C(=O)c3cccnc3)c3cccc(C)c3)cc2c1	none
NC(=O)c1ccccc1NC(=O)c1ncc(-c2ccc(Cl)cc2)o1	none (no result: Vc quorum ag, PrPC surface inh, SARS 3CLpro inh, PrP 5UTR inh, PfHsp40 yeast)
Nc1ccc2nc(-c3ccc(N)c(Cl)c3)[nH]c2c1	PriA SSB inh 43.9
Cc1ccc(-c2csc(NNC3=NCCCCC3)n2)cc1	PriA SSB inh 62.0 (no result: Vc quorum ag, PrPC surface inh, SARS 3CLpro inh, PrP 5UTR inh, PfHsp40 yeast)
COc1cc(C(=O)NCC(c2cccs2)N2CCOCC2)cc(Br)c1OCc1ccccc1 (configuration not stated)	PfHsp40 yeast 132.5 (no result: SARS 3CLpro inh)
CC(C)Sc1nc(-c2ccccc2Cl)nc2c1c(=O)n(C)c(=O)n2C	none (no result: Vc quorum ag, PrPC surface inh, SARS 3CLpro inh, PrP 5UTR inh, PfHsp40 yeast)
O=C(Nc1ccccc1)C1=C[C@H](c2coc3ccccc3c2=O)C[C@H](OCc2ccc(CO)cc2)O1	none
O=C(Nc1nc(-c2ccccc2)c(C(=O)c2ccccc2)s1)c1ccc(Cl)cc1	none (no result: Vc quorum ag, PrPC surface inh, SARS 3CLpro inh, PrP 5UTR inh, PfHsp40 yeast)
COc1cccc2c1C(=O)c1c(O)c3c(c(O)c1C2=O)CC(O)(C(C)=O)CC3OC1CC(O)C(O)C(C)O1 (configuration not stated)	none (no result: SARS 3CLpro inh)
CC(C)N1CCC(CNC(=O)C(=O)Nc2ccccc2)CC1	none (no result: Vc quorum ag, PrPC surface inh, SARS 3CLpro inh, PrP 5UTR inh, PfHsp40 yeast)
CCCN(CCC)c1ccc(C(=S)N2CCN(C(=S)Nc3ccccc3)CC2)cc1	none (no result: Vc quorum ag, PrPC surface inh, SARS 3CLpro inh, PrP 5UTR inh, PfHsp40 yeast)
COc1ccccc1C(C)Nc1ccc(S(=O)(=O)N2CCCC2)cc1[N+](=O)[O-] (configuration not stated)	none (no result: Vc quorum ag, PrPC surface inh, SARS 3CLpro inh, PrP 5UTR inh, PfHsp40 yeast)
O=C(NC(c1ccccc1)c1ccccc1)N(Cc1cnc2ccccn12)c1ccccc1	PriA SSB inh 44 (no result: Vc quorum ag, PrPC surface inh, SARS 3CLpro inh, PrP 5UTR inh, PfHsp40 yeast)
c1ccc(C2=NNC(c3ccccn3)=NN2)nc1	PriA SSB inh 82!
S=C(NCCCCc1ccccc1)NCc1ccccc1	PfHsp40 yeast 55
COc1ccc(-c2cc3c(SCc4cccc(F)c4)nccn3n2)cc1	none (no result: Vc quorum ag, PrPC surface inh, SARS 3CLpro inh, PrP 5UTR inh, PfHsp40 yeast)
C=CCN1CCc2c(cc(O)c(O)c2Cl)C(c2ccccc2)C1 (configuration not stated)	PfHsp40 yeast 46 (no result: SARS 3CLpro inh)
N#CSCC(=O)c1cccc2ccccc12	PfHsp40 yeast 146.2
C(=N\Nc1nc2ccccc2[nH]1)/c1cccc2nccnc12	none
CC(C)CCN1C(=O)C(C)(C)COc2ccc(NC(=O)c3ccc4c(c3)OCO4)cc21	none (no result: Vc quorum ag, PrPC surface inh, SARS 3CLpro inh, PrP 5UTR inh, PfHsp40 yeast)
Nc1ccc2c(c1)CN(C(=O)c1cccs1)CC2	none (no result: Vc quorum ag, PrPC surface inh, SARS 3CLpro inh, PrP 5UTR inh, PfHsp40 yeast)
CCOC(=O)C=C1CC(=O)Nc2cc(C)c(C)cc2N1	none (no result: Vc quorum ag, PrPC surface inh, SARS 3CLpro inh, PrP 5UTR inh, PfHsp40 yeast)
Cc1ccc(C)c(Nc2c([N+](=O)[O-])ccc3nonc23)c1	PriA SSB inh 50.3
O=S(=O)(NCCOc1ccc2c(c1)OCO2)c1cccs1	none (no result: Vc quorum ag, PrPC surface inh, SARS 3CLpro inh, PrP 5UTR inh, PfHsp40 yeast)
COc1cc(OC)cc(C(=O)N2CCN(c3nccn3-c3cccc(Cl)c3)CC2)c1	PriA SSB inh 40 (no result: Vc quorum ag, PrPC surface inh, SARS 3CLpro inh, PrP 5UTR inh, PfHsp40 yeast)
O=C(Nc1cc(Cl)cc(Cl)c1)C1CCCC1	PfHsp40 yeast 69.9

Compound activity deposited in PubChem BioAssay by several laboratories.
